Active and inactive are the calls of the source.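 How the source made its calls: active means NF-kB reporter IC50 at most 10 µM, IL-8 IC50 within fivefold of it with bacterial filtrate but not with TNF-alpha; inactive means the rest.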
What follows are compounds tested against Interleukin-8 (Homo sapiens) (UniProt P10145) (assay: inhibitors of NFkB activation in CF airway cells, SAR follow-up, KKLEB cells, panel, IL8 HTRF, NFkB-GFP (AID 651592;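 further: immortalized cystic fibrosis airway epithelial KKLEB cells with an NF-kB GFP reporter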)). Details: PAF/TNFa-induced NFkB-GFP / IL8 HTRF, mean of runs.
Interleukin-8 (Homo sapiens), sequence (P10145 whole entry, looked up): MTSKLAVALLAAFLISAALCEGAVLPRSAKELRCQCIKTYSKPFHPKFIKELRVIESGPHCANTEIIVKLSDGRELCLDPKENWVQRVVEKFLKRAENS

outcome, inactive:
O=C(Nc1ccc(N2CCN(C(=O)c3ccccc3)CC2)cc1)c1cncc(Br)c1
CCOc1ccc(NCc2cc3c(C)nn(-c4ccccc4)c3[nH]c2=O)cc1
O=C(Nc1ccc(N2CCN(C(=O)c3ccccc3Cl)CC2)cc1)c1cncc(Br)c1
O=C(Nc1ccc(N2CCN(C(=O)c3ccccc3Cl)CC2)cc1)c1ccccc1
O=C(Nc1ccc(N2CCN(C(=O)c3ccc(F)cc3)CC2)cc1)c1cncc(Br)c1
CCOc1ccc(NCc2cc3c(-c4ccc(F)cc4)nn(-c4ccccc4)c3[nH]c2=O)cc1

outcome, active:
O=C(Nc1ccc(N2CCN(C(=O)c3ccc(F)cc3)CC2)cc1)c1cccc(Br)c1
O=C(Nc1ccc(N2CCN(C(=O)c3ccccc3)CC2)cc1)c1cccc(Br)c1
O=C(Nc1ccc(N2CCN(C(=O)c3ccc(F)cc3)CC2)cc1)c1ccccc1
O=C(Nc1ccc(N2CCN(C(=O)c3ccccc3)CC2)cc1)c1cccnc1
Cc1ccc(NCc2cc3c(C(C)(C)C)nn(-c4ccccc4)c3[nH]c2=O)cc1
CCOc1ccc(NCc2cc3c(C(C)(C)C)nn(-c4ccccc4)c3[nH]c2=O)cc1
O=C(Nc1ccc(N2CCN(C(=O)c3ccccc3)CC2)cc1)c1cc(Br)cc(Br)c1
CCOc1ccc(NCc2cc3c(-c4ccc(OC)c(OC)c4)nn(-c4ccccc4)c3[nH]c2=O)cc1
O=C(Nc1ccc(N2CCN(C(=O)c3ccccc3F)CC2)cc1)c1cc(Br)cc(Br)c1
O=C(Nc1ccc(N2CCN(C(=O)c3ccc(F)cc3)CC2)cc1)c1ccccn1
O=C(Nc1ccc(N2CCN(C(=O)c3ccccc3F)CC2)cc1)c1ccccn1
O=C(Nc1ccc(N2CCN(C(=O)c3ccccc3F)CC2)cc1)c1cccc(Br)c1
O=C(Nc1ccc(N2CCN(C(=O)c3ccccc3)CC2)cc1)c1ccncc1
O=C(Nc1ccc(N2CCN(C(=O)c3ccccc3F)CC2)cc1)c1ccccc1
O=C(Nc1ccc(N2CCN(C(=O)c3ccccc3)CC2)cc1)c1ccccc1
O=C(Nc1ccc(N2CCN(C(=O)c3ccccc3Cl)CC2)cc1)c1ccccn1
CCOc1ccc(NCc2cc3c(C(C)(C)C)nn(-c4ccc(Cl)cc4)c3[nH]c2=O)cc1
O=C(Nc1ccc(N2CCN(C(=O)c3ccccc3Cl)CC2)cc1)c1cccc(Br)c1
O=C(Nc1ccc(N2CCN(C(=O)c3ccc(F)cc3)CC2)cc1)c1ccncc1
O=C(Nc1ccc(N2CCN(C(=O)c3ccccc3)CC2)cc1)c1ccccn1
O=C(Nc1ccc(N2CCN(C(=O)c3ccccc3F)CC2)cc1)c1cccnc1
O=C(Nc1ccc(N2CCN(C(=O)c3ccccc3F)CC2)cc1)c1ccncc1
O=C(Nc1ccc(N2CCN(C(=O)c3ccc(F)cc3)CC2)cc1)c1cc(Br)cc(Br)c1
O=C(Nc1ccc(N2CCN(C(=O)c3ccccc3Cl)CC2)cc1)c1ccncc1
O=C(Nc1ccc(N2CCN(C(=O)c3ccccc3Cl)CC2)cc1)c1cccnc1
O=C(Nc1ccc(N2CCN(C(=O)c3ccc(F)cc3)CC2)cc1)c1cccnc1
O=C(Nc1ccc(N2CCN(C(=O)c3ccccc3Cl)CC2)cc1)c1cc(Br)cc(Br)c1
Cc1ccc(CNCc2cc3c(C(C)(C)C)nn(-c4ccccc4)c3[nH]c2=O)cc1

— PubChem BioAssay AID651592 (Sanford-Burnham Center for Chemical Genomics, 2012)
